Several values for one entry are separate records, joined by “and”; a condition that tells them apart may be missing. Equal values may be shown once. Unmarked numbers belong to inactive results. Inconclusive results are not listed. Activity calls are given as the source filed them. Unless noted, calls come from the whole dose curve; as a rule, active = well fitted curve in the direction sought with a large enough effect in the repeat runs; inconclusive = weak or mixed curves; inactive = no such curve, though single readings can be large; an effect the other way counts as inactive or inconclusive.

This is an account of results in PubChem BioAssay (Tox21).

The nature of experiment [1]: qHTS assay to identify small molecule agonists of the hypoxia (HIF-1) signaling pathway - cell viability counter screen (AID 1224844; calls by dose curve; note: nearly all actives have a fitted effect of over 50% in size). The essentials:
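ME-180 HRE-bla cells, 2,000/well, 0.5% dialyzed FBS; 5 hr settle, 17 hr compound at 37C/5% CO2; CCF4-AM reporter read first, then CellTiter-Glo luminescence after 30 min RT.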

Experiment [2] can be described thus: qHTS assay to identify small molecule agonists of H2AX (AID 1224845; active = well fitted activation curve with a large enough effect in the signal ratio in the repeat runs, not every such curve was filed as active; the % refers to the signal ratio). The essentials:
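Phospho-H2AX Ser139 measured by HTRF (ex 320 nm; em 665 and 620 nm) after 24 hr antibody incubation. Compounds, 15 concentrations, 0.76% DMSO, were applied to CHO-K1 cells for 3hr at 37C before lysis.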
(In general: qHTS replaces the single test concentration by a dilution series.)

A short description of experiment [3]: qHTS assay to identify small molecule agonists of the hypoxia (HIF-1) signaling pathway (AID 1224846; active = well fitted activation curve with a large enough effect in the signal ratio in the repeat runs, not every such curve was filed as active; the % refers to the signal ratio). The essentials: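 Cell line: CellSensor HRE-bla ME-180; 2,000 cells/well; 0.5% dialyzed FBS; 5 h preincubation; DMSO compound pin transfer; 17 h, 37C, 5% CO2; CCF4-AM added; bla FRET signal scored for activation.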
A short description of experiment [4]: qHTS assay to identify small molecule agonists of H2AX - cell viability counter screen (AID 1224847; calls by dose curve; note: top concentration of the series differs between compounds; nearly all actives have a fitted effect of over 30% in size). A digest of the protocol:
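Compounds tested at 15 concentrations were incubated 3 hr at 37C with wild-type CHO-K1 cells; cellular ATP-based luminescence (CellTiter-Glo) indicated viability.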

A short description of experiment [5]: qHTS RealTime-Glo MT Cell Viability Assay in HepG2 cells - 24 hour (AID 1224867). Note: nearly all actives have a fitted effect of over 50% in size. A digest of the protocol: (§1)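 Compound treatment began 5 h after plating HepG2 cells (600/well) with NanoLuc luciferase and prosubstrate. Plates stayed at 37 C for 40 h; luminescence was captured at six time points, 0 h through 40 h.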
Experiment [6] in a line: qHTS RealTime-Glo MT Cell Viability Assay in HEK293 cells - 32 hour (AID 1224868). Note: nearly all actives have a fitted effect of over 50% in size. Note: potency is the fitted concentration of half-maximal effect. A digest of the protocol:
(§2)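 Quantitative high-throughput screen of the Tox21 10K library in HEK293: cells and RealTime-Glo reagents plated together, compound added at 5 h, luminescence monitored through 40 h at 37 C.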

Experiment [7] is described as follows: A CellTox Green Cytotoxicity Assay to monitor cytotoxicity in HEK293 cells - 0 hour (AID 1224869). Note: nearly all actives have a fitted effect of over 50% in size. A digest of the protocol:
(§3)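 Nonlytic real-time cytotoxicity: HEK293 + CellTox Green reagent plated, 5 h preincubation, pintool compound addition (23 nL in DMSO), 37 C for 40 h, fluorescence measured at successive time points.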

Experiment [8] is described as follows: qHTS RealTime-Glo MT Cell Viability Assay in HepG2 cells - 40 hour (AID 1224870). Note: nearly all actives have a fitted effect of over 50% in size. A digest of the protocol: (§4)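 Real-time viability: cells seeded at 600 per well together with NanoLuc and cell-permeant prosubstrate, compounds added after 5 h incubation. Luminescence tracked at 0, 8, 16, 24, 32 and 40 h of exposure.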
Experiment [9] in a line: A CellTox Green Cytotoxicity Assay to monitor cytotoxicity in HEK293 cells - 40 hour (AID 1224871). Note: nearly all actives have a fitted effect of over 45% in size. The essentials:
as §3

A short description of experiment [10]: qHTS RealTime-Glo MT Cell Viability Assay in HEK293 cells - 16 hour (AID 1224872). Note: nearly all actives have a fitted effect of over 50% in size. Note: potency is the fitted concentration of half-maximal effect. A digest of the protocol: as §2
The nature of experiment [11]: qHTS RealTime-Glo MT Cell Viability Assay in HepG2 cells - 8 hour (AID 1224873). Note: nearly all actives have a fitted effect of over 55% in size. The essentials:
as §4

Experiment [12] in a line: qHTS RealTime-Glo MT Cell Viability Assay in HEK293 cells - 40 hour (AID 1224874). Note: nearly all actives have a fitted effect of over 50% in size. Note: potency is the fitted concentration of half-maximal effect. As to conditions: RealTime-Glo luminescence; max response: stronger effect = lower value. A digest of the protocol: (§5)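 Cells were seeded together with NanoLuc luciferase and a prosubstrate that viable cells reduce to a luciferase substrate. After a 5 h incubation at 37 C/5% CO2, compounds were added and luminescence was measured repeatedly during 40 h of treatment.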

Experiment [13] can be described thus: A CellTox Green Cytotoxicity Assay to monitor cytotoxicity in HEK293 cells - 24 hour (AID 1224875). Note: series mostly up to about 77 µM; nearly all actives have a fitted effect of over 45% in size. The essentials:
as §3

The nature of experiment [14]: A CellTox Green Cytotoxicity Assay to monitor cytotoxicity in HepG2 cells - 16 hour (AID 1224876). Note: nearly all actives have a fitted effect of over 45% in size. The essentials: (§6)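 Read-out is fluorescence of a cyanine dye excluded from live cells that stains DNA of dead HepG2 cells, with signal proportional to cytotoxicity. Plates were read at 0, 8, 16, 24, 32 and 40 h after compound addition.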
A short description of experiment [15]: A CellTox Green Cytotoxicity Assay to monitor cytotoxicity in HepG2 cells - 24 hour (AID 1224878). Note: nearly all actives have a fitted effect of over 45% in size. The essentials: as §6
The nature of experiment [16]: qHTS RealTime-Glo MT Cell Viability Assay in HEK293 cells - 0 hour (AID 1224880). A digest of the protocol: as §5
A short description of experiment [17]: A CellTox Green Cytotoxicity Assay to monitor cytotoxicity in HepG2 cells - 40 hour (AID 1224879). Note: nearly all actives have a fitted effect of over 40% in size. A digest of the protocol: as §6
A short description of experiment [18]: qHTS RealTime-Glo MT Cell Viability Assay in HepG2 cells - 32 hour (AID 1224877). Note: nearly all actives have a fitted effect of over 55% in size. The essentials: as §1
% is set by controls: 0 for no effect and ±100 for the full control effect.

With `CCCN(CCC)C(=O)Cc1c(-c2ccc(Cl)cc2)nc2ccc(Cl)cn12`, the Potency result in experiment [1], in [2], in experiment [4], in [5], in experiment [7] and in experiment [8] was “inactive” in each case. Moreover, the Potency result in experiment [9], in [11], in experiment [13], in experiment [14] and in [15] was “inactive” in each case. Besides, the result in experiment [3] and in [16] was inactive. Besides, the Potency in experiment [6], in [10] and in experiment [12] was 5.35 µM (active) each time.

In the case of `O=C(Cc1ccccc1)c1ccccc1`, the Potency result in [1], in experiment [2], in experiment [4], in experiment [5], in [6] and in experiment [7] was “inactive” each time. The Potency result in experiment [8], in [9], in experiment [10], in [11], in experiment [13] and in [14] was “inactive” each time. Further, the Potency entry in experiment [15] and in [17] was “inactive” in each case. For the same molecule, the molecule was called inactive in experiment [3] and in experiment [16]. Moreover, the max response in experiment [12] was 4.41%.

For the molecule `CC(O)CN1CCN(CC(=O)[O-])CCN(CC(=O)[O-])CCN(CC(=O)[O-])CC1.[Gd+3]` (centres undefined), the Potency result in [1], in experiment [2], in [4], in experiment [5], in experiment [6] and in experiment [7] was “inactive” each time. Also, the Potency entry in experiment [8], in experiment [9], in experiment [10], in experiment [11], in experiment [13] and in experiment [14] was “inactive” in each case. Also, the Potency entry in [18], in experiment [15] and in experiment [17] was “inactive” in each case. Further, the result in experiment [3] and in experiment [16] was inactive. Also, in [12], the max response was 3.85%.

As to `CCCCC(CC)CO[N+](=O)[O-]` (centres undefined), the Potency result in experiment [1], in experiment [2], in experiment [4], in [5], in experiment [6] and in [7] was “inactive” throughout. Also, the Potency result in experiment [8], in experiment [9], in experiment [10], in experiment [13], in [14] and in [15] was “inactive” each time. Besides, the Potency entry in experiment [17] is “inactive”. Further, the molecule was called inactive in experiment [3] and in [16]. Also, the max response in [12] was -1.82%.

For `CC(C)C1(C)N=C(c2ncccc2C(=O)O)NC1=O` (centres undefined), the Potency result in experiment [1], in experiment [2], in experiment [4], in experiment [5], in [6] and in experiment [7] was “inactive” in each case. Also, the Potency entry in experiment [8], in experiment [9], in [10], in experiment [11], in experiment [13] and in [14] was “inactive” each time. The Potency result in experiment [18], in [15] and in [17] was “inactive” each time. The call in experiment [3] and in experiment [16] was inactive. The max response in experiment [12] was 1.4%.

For `CC(C)CCON=O`, the Potency entry in experiment [1], in experiment [2], in experiment [4], in experiment [5], in experiment [6] and in [7] was “inactive” each time. The Potency entry in experiment [8], in experiment [10], in [11], in experiment [18], in experiment [15] and in [17] was “inactive” throughout. The outcome in [3] and in experiment [16] was inactive. For the same molecule, the max response in [12] was 0.253%.

With `CCCBr`, the Potency entry in experiment [1], in experiment [2], in [4], in experiment [5], in [6] and in experiment [7] was “inactive” throughout. The Potency entry in experiment [8], in [9], in [10], in [11], in [13] and in [14] was “inactive” in each case. Besides, the Potency entry in experiment [18], in [15] and in experiment [17] was “inactive” in each case. Besides, the molecule was classed as inactive in experiment [3] and in [16]. The max response in [12] is -3.27%.

For the molecule `Cc1ccc(N)c(C)c1`, the Potency result in experiment [1], in experiment [2], in experiment [4], in experiment [5], in experiment [6] and in experiment [8] was “inactive” each time. The Potency entry in [9], in experiment [10], in experiment [11], in experiment [13], in experiment [14] and in experiment [18] was “inactive” each time. Also, the Potency entry in experiment [15] and in [17] was “inactive” in each case. In addition, the molecule was called inactive in [3] and in experiment [16]. For the same molecule, in [12], the max response was 4.9% and -12.6%.

For `CNC(=O)Oc1cccc(N=CN(C)C)c1`, the Potency entry in experiment [1], in [2], in experiment [4], in [5], in experiment [6] and in experiment [7] was “inactive” each time. Moreover, the Potency entry in experiment [8], in experiment [9], in experiment [10], in experiment [11], in experiment [13] and in [14] was “inactive” throughout. Also, the Potency entry in [18], in [15] and in experiment [17] was “inactive” in each case. For the same molecule, the call in experiment [3] and in [16] was inactive. For the same molecule, in [12], the max response was 7.04%.

Regarding `C[N+]1(CCC(C(N)=O)(c2ccccc2)c2ccccc2)CCCCC1`, the Potency entry in [1], in experiment [2], in [4], in experiment [5], in [6] and in experiment [7] was “inactive” in each case. For the same molecule, the Potency entry in experiment [8], in [9], in [10], in experiment [13], in [14] and in [18] was “inactive” throughout. Also, the Potency entry in [15] and in [17] was “inactive” each time. Also, the molecule was called inactive in experiment [3] and in experiment [16]. Moreover, in experiment [12], the max response was 0.771%.

Consider `CN1CC[C@]23c4c5ccc(O)c4O[C@H]2[C@@H](O)CC[C@H]3[C@H]1C5`, for which the Potency entry in experiment [1], in experiment [2], in experiment [4], in experiment [5], in experiment [6] and in [7] was “inactive” throughout. Moreover, the Potency entry in [8], in [9], in experiment [10], in [11], in experiment [13] and in [14] was “inactive” throughout. Besides, the Potency entry in [18], in experiment [15] and in experiment [17] was “inactive” in each case. Moreover, the result in experiment [3] and in experiment [16] was inactive. In addition, the max response in [12] is -1.3%.

On to `C=CC(C)(CCC=C(C)C)OC(=O)c1ccccc1N` (centres undefined), for which the Potency entry in experiment [1], in [2], in experiment [4], in experiment [5], in experiment [6] and in [8] was “inactive” throughout. In addition, the Potency result in experiment [9], in experiment [10], in experiment [11], in experiment [13], in [14] and in [18] was “inactive” throughout. Further, the Potency result in experiment [15] and in experiment [17] was “inactive” throughout. The call in [3] and in experiment [16] was inactive. For the same molecule, in experiment [12], the max response was -1.39%.

Consider `CCC(C)Cl` (centres undefined), for which the Potency result in experiment [1], in [2], in experiment [4], in experiment [5], in experiment [6] and in experiment [7] was “inactive” in each case. Also, the Potency entry in experiment [8], in experiment [9], in experiment [10], in experiment [11], in experiment [13] and in [18] was “inactive” throughout. In addition, the Potency result in [15] and in experiment [17] was “inactive” each time. Also, the molecule was called inactive in experiment [3] and in [16]. Also, the max response in experiment [12] is 9.33%.

As to `CCCN(CCC)c1c([N+](=O)[O-])cc(C(C)C)cc1[N+](=O)[O-]`, the Potency result in [1], in [2], in [4], in [5], in [6] and in experiment [7] was “inactive” throughout. In addition, the Potency result in experiment [8], in [9], in experiment [10], in [11], in experiment [13] and in [18] was “inactive” each time. Besides, the Potency result in [15] and in [17] was “inactive” each time. Further, the molecule was called inactive in experiment [3] and in [16]. In addition, the max response in experiment [12] was 9.58%.
